Compound activity deposited in PubChem by National Center for Advancing Translational Sciences (NCATS).
MCF10A rerep = DNA re-replication induction in MCF 10a cells; MCF 10A DNA re-replication, Hoechst nuclear intensity, 48 h; Potency, µM (series often up to 46.1 µM), most hits filed as activators; 350,000 compounds, 2.9% hits; AID 624296; also: nearly all actives have a fitted effect of over 50% in size
uPA surface inh = inhibitors of cell surface uPA generation | Potency, µM (titrated, usually from 38.3 µM), hits mostly inhibitors | AID 540303 | 330,000 compounds, 0.31% hits | cell surface uPA generation assay, qHTS; active = well fitted inhibition curve with a large enough effect; inconclusive = small, poorly fitted or top-dose-only effect; inactive = no such curve, though single readings can be large or run the other way; tested in mouse RAW 264.7 cells; also: nearly all actives have a fitted effect of over 55% in size
Giardia kill = Giardia lamblia killing; Giardia lamblia trophozoite viability; activity change, % at 7.66 µM, hits read low; 340,000 compounds, 0.15% hits; AID 540267; in the data active = activity change below about -80%; inconclusive = between about -30% and that limit;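 also: parasites exposed to compound for two days anaerobically before the ATP read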
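Trophozoite viability was measured as ATP-dependent luminescence, read 15-30 min after reagent addition. Before that, parasites at 100 cells/well were exposed to compounds for 48 h, anaerobically, at 37 deg C.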
SW480 rerep = inducers of DNA re-replication in SW480 colon cancer cells; SW480 DNA re-replication, Hoechst DNA content imaging, 48 h; Potency, µM (top dose mostly 46.1 µM), hits mostly activators; 340,000 compounds, 1.8% hits; also: nearly all actives have a fitted effect of over 55% in size
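Hoechst fluorescence of nuclei (405 nm excitation, 500-530 nm emission) measured by plate-scanning imager after 48 hr compound exposure at 37 C; re-replication scored as increased number of nuclei with elevated intensity.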
Large screens that a line does not name were inactive. In the library only some 4.3% were active in any assay of this set; here they are far more common. Unless noted, calls follow the shape of the dose curve; as a rule, active = well fitted activation curve with a large enough effect; inconclusive = small, poorly fitted or top-dose-only effect; inactive = no such curve, though single readings can be large or run the other way.

CCN(CC)c1ccc2cc(C(=O)Nc3ccccn3)c(=O)oc2c1	MCF10A rerep 1.3µM, SW480 rerep inconclusive
CC(C)(C)OC(=O)[C@H](Cc1ccccc1)NC(=O)c1nc[nH]c1C(=O)NC1CCN(C(=O)OC(C)(C)C)CC1	none
COc1ccc(-n2c(=O)[nH]c3cc(C(=O)NCCc4ccc(Cl)cc4)ccc3c2=O)cc1OC	MCF10A rerep 15µM, SW480 rerep inconclusive
Cc1ccc(-n2cc(CNCCn3nc(C)cc3C)c(-c3ccc(F)cc3)n2)cc1	MCF10A rerep inconclusive, SW480 rerep 18µM
Cc1ccc(S(=O)(=O)Nc2nc3ccccc3nc2Nc2cccc(S(=O)(=O)N3CCCC3)c2)cc1	MCF10A rerep 21µM, SW480 rerep inconclusive
NC(=O)CSC1=N/C(=C\c2ccco2)C(=O)N1c1ccc(OC(F)F)cc1	none
O=C(NC(=S)NC1CCC(O)CC1)c1ccco1 (stereo unspecified)	Giardia kill inconclusive
N#Cc1c(SCC(=O)Nc2nc3ccc(Br)cc3s2)sc2c(O)cc(=O)[nH]c12	SW480 rerep 12µM
CCCN1CNc2c(c(=O)[nH]c(=S)n2CCCc2ccccc2)C1	none (no result: MCF10A rerep, uPA surface inh, SW480 rerep)
C/C(=N/Nc1ccc(C(=O)c2c(C)cc3ccccn23)cc1[N+](=O)[O-])c1ccc(O)cc1	none
Cc1ccc2nc(-c3ccc(NC(=O)CN4CCN(c5ccccn5)CC4)cc3)sc2c1	MCF10A rerep 13µM, SW480 rerep inconclusive
O=C1C=CC(=O)N1c1ccc(O)cc1	MCF10A rerep 10µM, SW480 rerep 21µM
CN(C(=O)c1cccc(NC(=O)C2CCN(C(=O)OC(C)(C)C)CC2)c1)C1CCCCC1	none
C[C@H](NC(=O)c1nc[nH]c1C(=O)NC1CCN(C(=O)OC(C)(C)C)CC1)C(=O)OC(C)(C)C	SW480 rerep 0.16µM
CCOC(=O)C1(Cc2cccc(OC)c2)CCN(Cc2cnc(N)nc2)CC1	none
CCc1nc(NC(C)(C)C)c2cnn(-c3ccccc3)c2n1	MCF10A rerep 23µM, SW480 rerep inconclusive
O=c1cc(-c2ccc(O)c(O)c2)oc2ccc3ccccc3c12	MCF10A rerep inconclusive, SW480 rerep inconclusive
CCC[C@@H](O)c1cc2cc(OC)c(OC)cc2c(=O)o1	none
CCOC(=O)C1(Cc2ccc(OC)cc2)CCN(C(=O)c2ccc3[nH]ccc3c2)CC1	MCF10A rerep 12µM, uPA surface inh 11µM, SW480 rerep inconclusive
O=C(O)COCCN1CCN([C@@H](c2ccccc2)c2ccc(Cl)cc2)CC1	none (no result: uPA surface inh, Giardia kill)
CN1/C(=C\C(=O)c2cccs2)Sc2ccccc21	MCF10A rerep 18µM, SW480 rerep 15µM
O=C1SC(Nc2ccccc2)C(=O)N1c1ccccc1 (stereo unspecified)	none (no result: MCF10A rerep, uPA surface inh, SW480 rerep)
CN(c1ccccc1)S(=O)(=O)c1ccc(NC(=O)c2ccccc2)cc1	none
Cc1cn(C2CC3OCC(NC(=O)C(Cc4ccccc4)NC(=O)OC(C)(C)C)C3O2)c(=O)[nH]c1=O (stereo unspecified)	none (no result: MCF10A rerep, uPA surface inh, SW480 rerep)
COc1ccccc1-c1cc(-c2ccccc2)nc(SC(C(N)=O)c2ccccc2)c1C#N (stereo unspecified)	MCF10A rerep inconclusive, SW480 rerep 9.2µM
COc1ccc(-c2ccc3c(c2)S(=O)(=O)c2cccc(C(=O)NCc4cccc(OC(F)(F)F)c4)c2C3=O)cc1OC	MCF10A rerep 1.84µM
C[C@@H](CO)NC(=O)c1ccc2c3n(nc2c1)-c1ccc(Cl)cc1CO3	uPA surface inh 4.5µM
COc1cc(OC)cc(C(=O)/C=C2\Sc3ccccc3N2C)c1	MCF10A rerep inconclusive, SW480 rerep inconclusive
COc1ccc(C(=O)N2c3ccccc3C=CC2C#N)cc1 (stereo unspecified)	MCF10A rerep inconclusive, SW480 rerep inconclusive
C=C1C=CS(=O)(=O)N(C(CC(C)C)C(=O)OC)C1 (stereo unspecified)	none (no result: MCF10A rerep, uPA surface inh, SW480 rerep)
CCc1nc2ccccc2c(C(=O)OCc2nc3ccccc3c(=O)[nH]2)c1C	MCF10A rerep 20.6µM, SW480 rerep 11.6µM
O=C1NC(=S)SC1=Cc1ccccc1Cl	MCF10A rerep 6.51µM
Cc1ccc(OCCCCn2c(CCNC(=O)C3CCCCC3)nc3ccccc32)cc1	none (no result: MCF10A rerep, uPA surface inh, SW480 rerep)
O=[N+]([O-])c1ccc(CSc2nc3ccccc3o2)cc1	none
N#C/C(=C\c1ccc(C(=O)O)cc1)c1ccccn1	none
CC1CCCN(CC(=O)Nc2ccc(S(=O)(=O)NC3CCCCC3)cc2)C1 (stereo unspecified)	MCF10A rerep 16.4µM
CCOC(=O)c1ccc(COC(=O)c2ccc3c(c2)-c2ccccc2C3=O)cc1	none
CCn1c(C)cc(C(=O)CSc2nnc(-c3ccco3)o2)c1C	SW480 rerep 6.5µM
O=C(c1cccc(S(=O)(=O)NCc2ccccc2)c1)N1CCCC1	none
OC(CN1CCN(c2ccccn2)CC1)Cn1c2ccc(Cl)cc2c2cc(Cl)ccc21 (stereo unspecified)	MCF10A rerep 21µM, SW480 rerep inconclusive
